Reference: ChEMBL document CHEMBL2218924, “A broad activity screen in support of a chemogenomic map for kinase signalling research and drug discovery” (Biochem J, 2013)

Experiments:
[1] = target: T1, Ephrin type-A receptor 3 (Homo sapiens) (UniProt P29320); conditions: at 10 µM
T1 sequence (whole entry): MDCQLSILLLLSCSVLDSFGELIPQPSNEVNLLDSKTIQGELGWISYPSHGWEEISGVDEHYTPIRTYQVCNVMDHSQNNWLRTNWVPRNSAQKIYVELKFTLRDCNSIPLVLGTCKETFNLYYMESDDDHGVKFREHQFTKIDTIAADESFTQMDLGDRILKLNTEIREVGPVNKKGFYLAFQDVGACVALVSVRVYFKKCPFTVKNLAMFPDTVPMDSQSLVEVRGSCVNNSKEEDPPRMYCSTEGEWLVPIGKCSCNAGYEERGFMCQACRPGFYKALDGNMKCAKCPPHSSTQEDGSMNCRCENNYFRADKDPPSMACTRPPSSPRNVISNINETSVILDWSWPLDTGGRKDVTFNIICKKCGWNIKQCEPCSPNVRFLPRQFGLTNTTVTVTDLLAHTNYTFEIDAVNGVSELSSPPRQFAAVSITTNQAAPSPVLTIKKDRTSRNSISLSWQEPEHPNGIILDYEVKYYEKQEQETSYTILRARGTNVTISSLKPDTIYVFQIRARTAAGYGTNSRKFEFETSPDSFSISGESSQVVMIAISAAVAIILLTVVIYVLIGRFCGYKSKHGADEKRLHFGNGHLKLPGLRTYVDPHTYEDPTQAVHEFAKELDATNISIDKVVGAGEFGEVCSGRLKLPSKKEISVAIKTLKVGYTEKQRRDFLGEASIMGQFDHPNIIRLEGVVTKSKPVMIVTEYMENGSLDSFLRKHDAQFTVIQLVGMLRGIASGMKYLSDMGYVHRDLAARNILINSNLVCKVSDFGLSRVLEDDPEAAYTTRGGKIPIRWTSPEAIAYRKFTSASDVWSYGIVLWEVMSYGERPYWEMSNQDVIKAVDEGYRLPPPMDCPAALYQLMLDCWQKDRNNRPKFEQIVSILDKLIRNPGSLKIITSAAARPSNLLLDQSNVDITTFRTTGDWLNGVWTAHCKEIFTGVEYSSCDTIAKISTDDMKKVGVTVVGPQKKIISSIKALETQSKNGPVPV

[2] = target: Ephrin type-A receptor 7 (Homo sapiens) (UniProt Q15375); conditions: at 1 µM
[3] = target: Ephrin type-A receptor 7 (Homo sapiens) (UniProt Q15375); conditions: at 10 µM
[4] = target: T2, Ephrin type-A receptor 8 (Homo sapiens) (UniProt P29322); conditions: at 1 µM
T2 sequence (whole entry): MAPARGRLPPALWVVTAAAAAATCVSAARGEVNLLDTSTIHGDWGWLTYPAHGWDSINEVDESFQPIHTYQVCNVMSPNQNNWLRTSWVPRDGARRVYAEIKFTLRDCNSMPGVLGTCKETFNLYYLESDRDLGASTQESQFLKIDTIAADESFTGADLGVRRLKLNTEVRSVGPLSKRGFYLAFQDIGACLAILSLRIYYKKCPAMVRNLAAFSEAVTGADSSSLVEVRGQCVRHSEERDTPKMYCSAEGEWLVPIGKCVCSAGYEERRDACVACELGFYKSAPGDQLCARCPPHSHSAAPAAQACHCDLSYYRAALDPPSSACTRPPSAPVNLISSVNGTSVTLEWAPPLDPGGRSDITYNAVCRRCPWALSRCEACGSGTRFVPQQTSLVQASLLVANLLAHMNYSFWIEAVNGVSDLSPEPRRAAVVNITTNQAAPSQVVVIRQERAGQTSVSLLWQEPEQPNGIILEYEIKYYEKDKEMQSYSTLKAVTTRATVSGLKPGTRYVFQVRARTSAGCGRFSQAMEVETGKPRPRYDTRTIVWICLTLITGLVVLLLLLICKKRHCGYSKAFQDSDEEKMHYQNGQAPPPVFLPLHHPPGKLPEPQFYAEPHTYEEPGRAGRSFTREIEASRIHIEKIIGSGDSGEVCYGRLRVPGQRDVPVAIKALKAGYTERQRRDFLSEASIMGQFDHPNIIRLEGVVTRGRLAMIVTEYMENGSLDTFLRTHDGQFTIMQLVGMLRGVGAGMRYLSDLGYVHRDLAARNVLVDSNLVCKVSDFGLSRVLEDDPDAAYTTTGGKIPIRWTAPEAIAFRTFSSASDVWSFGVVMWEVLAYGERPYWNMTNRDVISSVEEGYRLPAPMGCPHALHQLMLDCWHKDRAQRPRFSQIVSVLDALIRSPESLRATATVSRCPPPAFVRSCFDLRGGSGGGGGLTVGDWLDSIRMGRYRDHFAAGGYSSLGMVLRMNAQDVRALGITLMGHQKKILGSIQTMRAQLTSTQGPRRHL

[5] = target: T2, Ephrin type-A receptor 8 (Homo sapiens); conditions: at 10 µM
[6] = target: T3, Ephrin type-B receptor 1 (Homo sapiens) (UniProt P54762); conditions: at 1 µM
T3 sequence (whole entry): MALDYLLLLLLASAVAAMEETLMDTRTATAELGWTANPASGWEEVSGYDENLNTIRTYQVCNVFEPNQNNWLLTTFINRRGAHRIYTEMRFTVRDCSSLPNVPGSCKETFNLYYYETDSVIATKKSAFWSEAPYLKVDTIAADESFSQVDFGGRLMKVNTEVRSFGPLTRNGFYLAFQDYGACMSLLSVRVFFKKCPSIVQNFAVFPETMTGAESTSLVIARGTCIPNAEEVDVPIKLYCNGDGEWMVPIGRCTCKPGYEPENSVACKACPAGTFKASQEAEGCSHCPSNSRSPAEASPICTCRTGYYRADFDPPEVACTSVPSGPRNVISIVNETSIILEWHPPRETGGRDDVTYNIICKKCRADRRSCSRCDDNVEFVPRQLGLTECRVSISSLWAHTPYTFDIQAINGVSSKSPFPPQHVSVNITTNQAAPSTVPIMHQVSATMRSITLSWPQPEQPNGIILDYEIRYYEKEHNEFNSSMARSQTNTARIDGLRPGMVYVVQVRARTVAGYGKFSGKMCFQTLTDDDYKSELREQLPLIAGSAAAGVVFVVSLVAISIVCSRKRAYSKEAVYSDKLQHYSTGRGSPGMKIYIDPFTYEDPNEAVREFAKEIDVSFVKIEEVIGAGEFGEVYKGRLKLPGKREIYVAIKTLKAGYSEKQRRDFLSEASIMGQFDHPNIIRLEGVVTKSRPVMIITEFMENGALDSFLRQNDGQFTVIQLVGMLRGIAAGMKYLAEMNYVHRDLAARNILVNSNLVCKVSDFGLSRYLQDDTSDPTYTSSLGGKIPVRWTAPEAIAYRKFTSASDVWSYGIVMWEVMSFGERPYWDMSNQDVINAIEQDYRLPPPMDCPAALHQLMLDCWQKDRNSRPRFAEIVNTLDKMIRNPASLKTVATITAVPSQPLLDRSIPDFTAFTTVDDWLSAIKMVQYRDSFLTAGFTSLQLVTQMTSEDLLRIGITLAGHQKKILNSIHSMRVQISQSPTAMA

[7] = target: T3, Ephrin type-B receptor 1 (Homo sapiens); conditions: at 10 µM
[8] = target: T4, Ephrin type-B receptor 3 (Homo sapiens) (UniProt P54753); conditions: at 1 µM
T4 sequence (whole entry): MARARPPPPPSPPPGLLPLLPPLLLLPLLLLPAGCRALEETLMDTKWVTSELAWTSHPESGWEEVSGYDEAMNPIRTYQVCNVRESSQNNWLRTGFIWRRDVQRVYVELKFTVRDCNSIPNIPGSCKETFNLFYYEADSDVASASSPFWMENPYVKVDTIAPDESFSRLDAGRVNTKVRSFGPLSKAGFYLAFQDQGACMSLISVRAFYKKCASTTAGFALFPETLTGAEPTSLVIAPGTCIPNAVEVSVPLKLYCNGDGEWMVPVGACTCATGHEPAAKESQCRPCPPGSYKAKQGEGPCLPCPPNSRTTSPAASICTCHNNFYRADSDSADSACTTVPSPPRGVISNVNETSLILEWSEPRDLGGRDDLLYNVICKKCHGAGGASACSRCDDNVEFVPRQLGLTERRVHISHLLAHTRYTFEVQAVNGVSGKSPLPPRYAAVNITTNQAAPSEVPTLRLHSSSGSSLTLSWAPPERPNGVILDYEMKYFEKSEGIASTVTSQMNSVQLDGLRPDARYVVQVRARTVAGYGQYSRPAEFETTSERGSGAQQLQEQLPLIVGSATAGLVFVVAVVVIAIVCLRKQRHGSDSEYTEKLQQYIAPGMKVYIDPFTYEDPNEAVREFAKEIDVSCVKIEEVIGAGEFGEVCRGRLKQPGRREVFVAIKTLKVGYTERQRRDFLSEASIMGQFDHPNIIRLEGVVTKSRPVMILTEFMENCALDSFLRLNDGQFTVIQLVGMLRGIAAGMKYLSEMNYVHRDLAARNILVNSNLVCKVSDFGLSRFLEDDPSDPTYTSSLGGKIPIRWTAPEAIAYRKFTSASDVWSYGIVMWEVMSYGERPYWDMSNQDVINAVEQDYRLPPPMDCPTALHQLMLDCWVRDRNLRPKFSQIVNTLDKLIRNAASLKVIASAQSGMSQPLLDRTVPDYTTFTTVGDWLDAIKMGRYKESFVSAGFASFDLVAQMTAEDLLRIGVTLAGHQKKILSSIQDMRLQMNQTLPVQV

[9] = target: T4, Ephrin type-B receptor 3 (Homo sapiens); conditions: at 10 µM
[10] = target: T5, Ephrin type-B receptor 4 (Homo sapiens) (UniProt P54760); conditions: at 1 µM
T5 sequence (whole entry): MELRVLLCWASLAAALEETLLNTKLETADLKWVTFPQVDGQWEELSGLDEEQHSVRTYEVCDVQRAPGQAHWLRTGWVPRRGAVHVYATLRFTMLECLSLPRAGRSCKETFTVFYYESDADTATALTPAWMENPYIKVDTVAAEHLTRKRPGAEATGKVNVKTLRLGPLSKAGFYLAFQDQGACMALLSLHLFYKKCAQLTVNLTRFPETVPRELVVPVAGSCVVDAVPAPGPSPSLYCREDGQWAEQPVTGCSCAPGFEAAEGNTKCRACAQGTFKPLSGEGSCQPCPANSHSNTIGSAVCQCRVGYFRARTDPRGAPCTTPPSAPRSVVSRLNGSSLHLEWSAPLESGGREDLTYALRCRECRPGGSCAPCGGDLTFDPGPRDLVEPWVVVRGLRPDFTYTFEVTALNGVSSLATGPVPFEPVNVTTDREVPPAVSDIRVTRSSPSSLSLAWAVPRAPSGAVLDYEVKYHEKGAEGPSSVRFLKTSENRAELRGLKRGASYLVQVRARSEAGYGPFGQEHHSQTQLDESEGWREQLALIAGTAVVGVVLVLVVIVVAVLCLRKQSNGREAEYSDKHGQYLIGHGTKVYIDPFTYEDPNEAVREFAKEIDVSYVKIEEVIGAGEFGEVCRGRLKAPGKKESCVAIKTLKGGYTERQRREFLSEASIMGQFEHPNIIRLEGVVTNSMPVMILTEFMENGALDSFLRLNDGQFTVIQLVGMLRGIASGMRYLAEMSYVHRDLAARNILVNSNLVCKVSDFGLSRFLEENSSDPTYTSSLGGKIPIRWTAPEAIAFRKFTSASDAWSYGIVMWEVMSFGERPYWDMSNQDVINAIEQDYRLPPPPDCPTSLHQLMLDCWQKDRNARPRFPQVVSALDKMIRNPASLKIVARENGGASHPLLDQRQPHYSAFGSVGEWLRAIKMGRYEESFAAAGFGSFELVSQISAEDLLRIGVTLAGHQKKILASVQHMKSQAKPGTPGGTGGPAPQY

[11] = target: T5, Ephrin type-B receptor 4 (Homo sapiens); conditions: at 10 µM
[12] = target: Focal adhesion kinase 1 (Homo sapiens) (UniProt Q05397); conditions: at 1 µM
[13] = target: Ephrin type-A receptor 5 (Homo sapiens) (UniProt P54756); conditions: at 1 µM
[14] = target: Ephrin type-A receptor 5 (Homo sapiens) (UniProt P54756); conditions: at 10 µM
[15] = target: Receptor tyrosine-protein kinase erbB-4 (Homo sapiens) (UniProt Q15303); conditions: at 1 µM
[16] = target: Receptor tyrosine-protein kinase erbB-4 (Homo sapiens) (UniProt Q15303); conditions: at 10 µM

Ephrin type-A receptor 7 (Homo sapiens), sequence (Q15375 28-998 limits assumed): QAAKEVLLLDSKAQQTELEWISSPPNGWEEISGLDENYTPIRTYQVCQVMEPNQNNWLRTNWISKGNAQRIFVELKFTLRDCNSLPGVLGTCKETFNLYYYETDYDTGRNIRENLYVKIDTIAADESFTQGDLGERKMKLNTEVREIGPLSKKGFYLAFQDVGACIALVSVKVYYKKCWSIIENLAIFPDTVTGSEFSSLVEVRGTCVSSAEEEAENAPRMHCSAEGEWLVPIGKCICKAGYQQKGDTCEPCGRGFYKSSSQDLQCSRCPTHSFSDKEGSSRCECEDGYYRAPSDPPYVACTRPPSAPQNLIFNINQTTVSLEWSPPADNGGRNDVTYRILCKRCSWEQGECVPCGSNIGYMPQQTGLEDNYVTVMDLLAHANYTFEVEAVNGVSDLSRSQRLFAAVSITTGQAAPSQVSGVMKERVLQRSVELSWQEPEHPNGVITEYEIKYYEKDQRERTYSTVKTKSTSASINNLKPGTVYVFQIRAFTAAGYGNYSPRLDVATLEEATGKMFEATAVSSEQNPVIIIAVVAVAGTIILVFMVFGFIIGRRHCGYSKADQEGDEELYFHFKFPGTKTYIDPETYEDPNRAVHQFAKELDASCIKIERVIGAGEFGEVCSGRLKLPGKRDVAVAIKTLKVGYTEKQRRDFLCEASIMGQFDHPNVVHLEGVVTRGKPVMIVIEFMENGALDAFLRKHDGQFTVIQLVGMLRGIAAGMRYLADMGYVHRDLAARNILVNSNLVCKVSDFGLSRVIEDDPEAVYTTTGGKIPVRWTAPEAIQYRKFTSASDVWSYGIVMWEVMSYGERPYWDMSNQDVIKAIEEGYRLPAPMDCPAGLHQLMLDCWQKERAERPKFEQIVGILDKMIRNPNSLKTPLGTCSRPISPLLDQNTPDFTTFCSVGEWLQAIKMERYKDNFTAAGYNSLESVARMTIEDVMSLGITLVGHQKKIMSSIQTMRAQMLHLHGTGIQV
Ephrin type-A receptor 5 (Homo sapiens), sequence (P54756 whole entry): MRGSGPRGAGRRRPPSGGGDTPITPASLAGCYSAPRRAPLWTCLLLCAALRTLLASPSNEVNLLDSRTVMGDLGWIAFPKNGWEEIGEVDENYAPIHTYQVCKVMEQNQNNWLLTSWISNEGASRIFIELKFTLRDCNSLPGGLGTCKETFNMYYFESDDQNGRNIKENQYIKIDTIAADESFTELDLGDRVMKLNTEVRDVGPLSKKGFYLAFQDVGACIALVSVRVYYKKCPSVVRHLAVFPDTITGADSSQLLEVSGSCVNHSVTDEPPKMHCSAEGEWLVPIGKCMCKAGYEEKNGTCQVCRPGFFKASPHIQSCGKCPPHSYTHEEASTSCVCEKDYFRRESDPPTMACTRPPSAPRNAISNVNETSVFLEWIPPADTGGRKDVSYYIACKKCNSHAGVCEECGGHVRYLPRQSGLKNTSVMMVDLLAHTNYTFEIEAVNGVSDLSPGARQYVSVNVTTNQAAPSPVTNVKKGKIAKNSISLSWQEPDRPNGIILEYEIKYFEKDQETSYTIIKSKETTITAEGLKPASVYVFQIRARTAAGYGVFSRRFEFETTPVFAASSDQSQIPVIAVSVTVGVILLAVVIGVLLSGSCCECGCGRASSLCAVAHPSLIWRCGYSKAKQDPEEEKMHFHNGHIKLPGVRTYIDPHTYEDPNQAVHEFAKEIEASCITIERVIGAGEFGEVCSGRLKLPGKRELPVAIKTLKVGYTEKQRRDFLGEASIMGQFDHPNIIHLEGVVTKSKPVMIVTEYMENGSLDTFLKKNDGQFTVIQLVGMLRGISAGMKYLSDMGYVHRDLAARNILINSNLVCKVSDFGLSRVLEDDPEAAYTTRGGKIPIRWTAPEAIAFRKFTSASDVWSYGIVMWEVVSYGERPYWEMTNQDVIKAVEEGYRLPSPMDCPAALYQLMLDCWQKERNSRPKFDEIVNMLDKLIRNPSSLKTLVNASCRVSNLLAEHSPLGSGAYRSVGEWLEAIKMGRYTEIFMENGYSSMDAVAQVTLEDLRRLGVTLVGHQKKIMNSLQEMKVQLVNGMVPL
Receptor tyrosine-protein kinase erbB-4 (Homo sapiens), sequence (Q15303 whole entry): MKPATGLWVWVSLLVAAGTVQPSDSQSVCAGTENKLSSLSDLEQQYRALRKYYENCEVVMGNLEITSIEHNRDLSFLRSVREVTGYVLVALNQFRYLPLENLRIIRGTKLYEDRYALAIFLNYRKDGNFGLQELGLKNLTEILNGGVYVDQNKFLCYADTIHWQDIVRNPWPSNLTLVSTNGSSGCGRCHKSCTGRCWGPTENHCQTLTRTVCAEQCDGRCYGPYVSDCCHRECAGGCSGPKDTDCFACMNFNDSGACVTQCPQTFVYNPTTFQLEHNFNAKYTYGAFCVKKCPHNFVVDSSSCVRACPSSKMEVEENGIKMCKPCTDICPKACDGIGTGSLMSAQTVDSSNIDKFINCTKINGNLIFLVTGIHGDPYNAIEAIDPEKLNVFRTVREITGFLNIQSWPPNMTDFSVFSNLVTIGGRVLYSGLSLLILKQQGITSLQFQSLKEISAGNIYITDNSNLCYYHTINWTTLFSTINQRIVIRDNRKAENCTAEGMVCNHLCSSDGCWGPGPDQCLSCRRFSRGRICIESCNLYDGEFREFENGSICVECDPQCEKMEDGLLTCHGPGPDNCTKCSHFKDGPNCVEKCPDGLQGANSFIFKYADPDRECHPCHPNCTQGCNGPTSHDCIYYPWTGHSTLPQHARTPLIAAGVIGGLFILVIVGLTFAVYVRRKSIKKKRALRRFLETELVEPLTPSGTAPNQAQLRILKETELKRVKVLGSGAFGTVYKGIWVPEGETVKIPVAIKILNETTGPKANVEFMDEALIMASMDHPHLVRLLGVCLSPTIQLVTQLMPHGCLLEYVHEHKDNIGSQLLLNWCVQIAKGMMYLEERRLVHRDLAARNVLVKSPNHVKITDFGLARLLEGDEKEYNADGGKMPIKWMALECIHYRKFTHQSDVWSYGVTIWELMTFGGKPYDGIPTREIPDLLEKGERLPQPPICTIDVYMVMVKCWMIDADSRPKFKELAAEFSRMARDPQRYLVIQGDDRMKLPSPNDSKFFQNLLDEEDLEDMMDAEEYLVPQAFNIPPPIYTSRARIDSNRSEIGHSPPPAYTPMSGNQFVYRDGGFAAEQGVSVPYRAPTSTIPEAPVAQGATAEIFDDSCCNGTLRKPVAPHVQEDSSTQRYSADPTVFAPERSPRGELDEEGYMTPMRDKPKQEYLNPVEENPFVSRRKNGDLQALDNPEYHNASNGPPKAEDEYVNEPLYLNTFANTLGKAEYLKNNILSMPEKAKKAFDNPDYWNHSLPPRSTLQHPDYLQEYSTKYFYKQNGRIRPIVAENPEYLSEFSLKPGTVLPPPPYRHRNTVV
Focal adhesion kinase 1 (Homo sapiens), sequence (Q05397 2-1052 limits assumed): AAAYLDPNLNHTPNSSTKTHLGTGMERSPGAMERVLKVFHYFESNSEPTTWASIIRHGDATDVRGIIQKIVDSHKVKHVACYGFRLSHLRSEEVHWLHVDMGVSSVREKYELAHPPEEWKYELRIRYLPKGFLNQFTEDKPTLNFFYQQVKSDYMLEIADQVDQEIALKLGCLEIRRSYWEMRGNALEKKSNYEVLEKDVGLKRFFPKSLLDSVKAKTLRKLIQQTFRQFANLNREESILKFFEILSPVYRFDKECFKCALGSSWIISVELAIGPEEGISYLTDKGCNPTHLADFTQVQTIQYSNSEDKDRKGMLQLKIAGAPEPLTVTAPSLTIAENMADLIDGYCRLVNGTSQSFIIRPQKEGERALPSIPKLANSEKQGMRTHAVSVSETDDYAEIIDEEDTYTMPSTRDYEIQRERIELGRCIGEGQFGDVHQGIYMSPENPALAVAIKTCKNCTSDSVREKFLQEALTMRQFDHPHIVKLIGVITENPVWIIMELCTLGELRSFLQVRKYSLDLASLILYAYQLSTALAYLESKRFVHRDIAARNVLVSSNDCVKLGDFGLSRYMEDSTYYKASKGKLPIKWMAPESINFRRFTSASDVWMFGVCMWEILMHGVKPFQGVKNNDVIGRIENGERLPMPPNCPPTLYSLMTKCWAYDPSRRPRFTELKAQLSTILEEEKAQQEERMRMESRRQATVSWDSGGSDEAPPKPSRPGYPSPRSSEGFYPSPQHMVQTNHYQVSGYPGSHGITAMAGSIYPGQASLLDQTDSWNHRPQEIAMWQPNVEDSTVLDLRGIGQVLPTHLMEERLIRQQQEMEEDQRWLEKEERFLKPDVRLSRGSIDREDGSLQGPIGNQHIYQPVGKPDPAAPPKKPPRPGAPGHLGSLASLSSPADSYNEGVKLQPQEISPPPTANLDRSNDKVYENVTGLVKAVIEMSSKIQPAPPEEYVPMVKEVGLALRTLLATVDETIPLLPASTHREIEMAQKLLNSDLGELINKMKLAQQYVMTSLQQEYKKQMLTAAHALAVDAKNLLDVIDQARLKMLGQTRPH

SMILES	residual activity [1] [%]	residual activity [2] [%]	residual activity [3] [%]	residual activity [4] [%]	residual activity [5] [%]	residual activity [6] [%]	residual activity [7] [%]	residual activity [8]	residual activity [9] [%]	residual activity [10] [%]	residual activity [11] [%]	residual activity [12] [%]	residual activity [13] [%]	residual activity [14] [%]	residual activity [15] [%]	residual activity [16] [%]
CCN(CC)CCNC(=O)c1c(C)[nH]c(/C=C2\C(=O)Nc3ccc(Cl)cc32)c1C	47	79	24	100	55	64	24	129% (inactive)	130	100	35	15	–	–	–	–
COc1cc2nccc(Oc3ccc(NC(=S)NC(=O)c4ccccc4C)cc3)c2cc1OC	67	90	56	75	49	86	70	–	129	–	–	–	91	53	85	67
